SMN2 splice enh – increases expression of the SMN2 splice variant; Potency, µM (top dose mostly 46.1 µM), without a hit: top-dose activity change, positive = activation, actives largely listed as activators; hit rate 2.8% among 210,000; AID 1458; HEK293 SMN2-luciferase splicing reporter, luminescence, 30-36 h; note: % of control where 0% means no effect; nearly all actives have a fitted effect of over 55% in size
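qHTS luciferase splicing reporter: luminescence rises when SMN2 exon 7 is included in transfected HEK293 cells. Compound exposure lasted 30-36 h at 37C, with 4.5 mM final sodium butyrate as control, followed by a ONE-Glo read.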
ELG1 DNA repair – blocks ELG1-dependent DNA repair in HEK293T cells; HEK293T ELG1-luciferase reporter, luminescence, 16 h; DNA damage induced by 5-fluorouridine; Potency, µM (doses to about 46.1 µM), inactives show top-dose activity change, negative = inhibition, most hits filed as inhibitors; hit rate 2.3% among 330,000; note: % is set by controls: 0 for no effect and ±100 for the full control effect; nearly all actives have a fitted effect of over 55% in size
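In this reporter screen, reduction of luminescence relative to DMSO vehicle indicated activity. Compounds and 5-fluorouridine were added together to 2,000 cells per well, incubated for 16 hr at 37 °C, then developed with ONE-Glo.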
NPC1 promoter act – NPC1 promoter activation | Huh7 NPC1 promoter luciferase reporter, 24 h | Potency, µM (highest dose often 9.22 µM), without a hit: at the highest dose activation, usual class: activators | hit rate 2.4% among 320,000; note: % of control where 0% means no effect; nearly all actives have a fitted effect of over 60% in size
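Cells: Huh7 expressing luciferase under the NPC1 promoter, 1500/well. Seeded 2 h, compound added, incubated 24 h at 37 °C. Luciferase reagent, 10 min ambient, then luminescence.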
FLuc counter – counter-screen for miR-21 project: firefly luciferase inhibitors or activators | P08659 | purified FLuc, Km substrates, luminescence inhibition | Potency, µM (series often up to 57.5 µM), without a hit: at the top dose activity change, negative = inhibition, usual class: inhibitors | hit rate 6.9% among 360,000 | AID 588342;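 note: plate controls were vehicle for no effect and reference inhibitor for full effect; nearly all actives have a fitted effect of over 55% in size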
Target sequence (P08659 whole entry, looked up): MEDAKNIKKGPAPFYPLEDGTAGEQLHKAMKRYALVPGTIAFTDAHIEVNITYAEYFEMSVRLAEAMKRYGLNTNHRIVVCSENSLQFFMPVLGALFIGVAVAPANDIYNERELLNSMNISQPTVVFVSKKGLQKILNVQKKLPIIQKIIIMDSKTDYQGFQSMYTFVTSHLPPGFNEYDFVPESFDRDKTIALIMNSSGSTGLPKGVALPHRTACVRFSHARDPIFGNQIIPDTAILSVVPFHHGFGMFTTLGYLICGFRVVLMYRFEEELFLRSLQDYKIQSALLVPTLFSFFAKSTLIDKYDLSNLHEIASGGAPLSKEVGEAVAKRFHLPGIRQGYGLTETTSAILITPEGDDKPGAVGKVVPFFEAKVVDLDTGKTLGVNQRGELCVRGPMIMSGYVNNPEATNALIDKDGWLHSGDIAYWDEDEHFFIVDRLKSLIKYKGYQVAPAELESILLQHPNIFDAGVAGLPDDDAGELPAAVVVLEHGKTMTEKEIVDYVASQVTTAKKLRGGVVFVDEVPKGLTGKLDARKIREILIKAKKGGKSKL
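Biochemical qHTS of compounds, final roughly 60 µM downward over six points, against 10 nM purified firefly luciferase using Km concentrations of substrates (10 uM D-luciferin, 10 uM ATP) in Tris acetate pH 7.5 buffer; luminescence output.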
Rab9 prom act – Rab9 promoter activation; Huh7 Rab9 promoter-luciferase reporter, luminescence, 24 h; Potency, µM (top dose mostly 9.22 µM), inactives show top-dose activation, negative = inhibition, hits mostly activators; hit rate 2.8% among 320,000; note: % of control where 0% means no effect; nearly all actives have a fitted effect of over 60% in size
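Rab9 promoter-driven luciferase in stably transfected Huh7 cells; 1500 cells/well rested 2 h, exposed to compound in DMSO for 24 h at 37 °C, 5% CO2. Luminescence read 10 min after adding luciferase reagent at ambient temperature.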
ELG1 genotoxic – induces genotoxicity in HEK293T cells with luciferase-tagged ELG1; HEK293T ELG1-luciferase reporter, luminescence, 16 h; Potency, µM (series often up to 46 µM), for the others: at the highest dose activity change, positive = activation, most hits filed as activators; hit rate 1.3% among 330,000; note: % of control where 0% means no effect; nearly all actives have a fitted effect of over 60% in size
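Genotoxicity was scored as increased ELG1-luciferase reporter signal, measured by ONE-Glo luminescence (30 min, room temperature). Compound or vehicle exposure of the HEK293T reporter cells lasted 16 hr at 37°C.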
The depositor's hits bear a star; [ ] = remark or other dose. An excerpt weighted towards active compounds, which were near 9.2% of everything screened. Calls come from the whole dose curve; as a rule, active = well fitted curve in the direction sought with a large enough effect; inconclusive = small, poorly fitted or top-dose-only effect, or another doubt; inactive = no such curve, though single readings can be large; an effect the other way counts as inactive or inconclusive. Potency is the fitted concentration of half-maximal effect.

What do the screens show for `CC(C)(C)c1ccc(-c2nnc(SCC(=O)O)n2N)cc1`?
SMN2 splice enh: 3.5%; ELG1 DNA repair: 6.8%; NPC1 promoter act: 17.0%; FLuc counter: 10.7µM*; Rab9 prom act: 7.7%; ELG1 genotoxic: 6.5%

Results for CC(C)=C(NC(=O)c1ccccc1)C(=O)N/N=C/c1ccc(O)cc1 ?
SMN2 splice enh: 18.6%; ELG1 DNA repair: inconclusive; NPC1 promoter act: -0.5%; FLuc counter: 16.9µM*; Rab9 prom act: 1.4%; ELG1 genotoxic: 9.9%

Results for C/C=C/C(=O)Nc1nnc(C2CCCCC2)s1 ?
ELG1 DNA repair: 2.7%; NPC1 promoter act: -4.1%; FLuc counter: 26.9µM*; Rab9 prom act: 0.6%; ELG1 genotoxic: 0.9%

What do the screens show for `CC(=O)c1cccc(NC(=O)c2noc3c2CCc2ccccc2-3)c1`?
SMN2 splice enh: 3.55µM*; ELG1 DNA repair: inconclusive; NPC1 promoter act: 3.98µM*; FLuc counter: 2.39µM*; Rab9 prom act: 2.51µM*; ELG1 genotoxic: inconclusive

How did O=c1c2ccccc2nc(/C=C/c2ccc(Cl)cc2)n1CCO do in these assays?
ELG1 DNA repair: -13.2%; NPC1 promoter act: -2.8%; FLuc counter: -4.1%; Rab9 prom act: -1.0%; ELG1 genotoxic: 2.2%

What do the screens show for `Fc1ccc(Nc2ccnc(Nc3ccc(F)cc3)n2)cc1`?
ELG1 DNA repair: inconclusive; NPC1 promoter act: inconclusive; FLuc counter: 8.49µM*; Rab9 prom act: inconclusive; ELG1 genotoxic: inconclusive

Results for O=C(O)C1CCN(C(=O)CSc2nc3ccccc3c(=O)n2-c2ccc(Cl)cc2)CC1 ?
ELG1 DNA repair: 29.2%; NPC1 promoter act: -1.5%; FLuc counter: -8.2%; Rab9 prom act: -1.9%; ELG1 genotoxic: 3.7%

What do the screens show for `COC(=O)C1=C(C(=O)OC)[C@@H]2Nc3ccccc3[C@@]23C[C@@H](C(=O)OC)N(S(=O)(=O)c2ccc(C#N)cc2)C3=N1`?
SMN2 splice enh: -1.7%[9.22 µM]

Results for Cc1cccc(-c2cc3nc(C)cc(N4CC(C)CC(C)C4)n3n2)c1 (stereo unspecified) ?
SMN2 splice enh: -3.6%; ELG1 DNA repair: inconclusive; NPC1 promoter act: 1.6%; FLuc counter: -6.6%; Rab9 prom act: -5.0%; ELG1 genotoxic: -5.8%

Results for CCOc1ccc(OCC(=O)OCC(=O)NCC2CCCO2)cc1 (stereo unspecified) ?
ELG1 DNA repair: 15.7%; NPC1 promoter act: -1.6%; FLuc counter: -12.6%; Rab9 prom act: -4.5%; ELG1 genotoxic: 3.6%

How did COc1ccccc1OCC(=O)N/N=C1\CCc2ccccc21 do in these assays?
ELG1 DNA repair: inconclusive; NPC1 promoter act: 26.4%; FLuc counter: 21.3µM*; Rab9 prom act: 2.82µM*; ELG1 genotoxic: 8.2µM*

What do the screens show for `Cc1csc(=S)n1-c1ccccc1`?
SMN2 splice enh: 19.4%; ELG1 DNA repair: -8.2%; NPC1 promoter act: -2.2%; FLuc counter: 3.7%; Rab9 prom act: -5.3%; ELG1 genotoxic: 0.9%

What do the screens show for `CCOc1ccc(N/C=C/C(=O)c2ccc(OC)cc2)c([N+](=O)[O-])c1`?
SMN2 splice enh: -24.9%; ELG1 DNA repair: inconclusive; NPC1 promoter act: 0.398µM*; FLuc counter: 0.849µM*; Rab9 prom act: 1.12µM*; ELG1 genotoxic: inconclusive

What do the screens show for `CC(NC(=O)c1ccccc1NC(=O)c1ccco1)C(=O)O` (stereo unspecified)?
SMN2 splice enh: 0.316µM*; ELG1 DNA repair: inconclusive; NPC1 promoter act: 0.562µM*; FLuc counter: 21.3µM*; Rab9 prom act: 0.316µM*; ELG1 genotoxic: inconclusive

High-throughput results deposited in PubChem BioAssay by National Center for Advancing Translational Sciences (NCATS).
